Inconclusive results are not listed. Activity calls are given as the source filed them. Calls follow the shape of the dose curve; as a rule, active = well fitted activation curve with a large enough effect in the main read-out, with a control signal flat (not every such curve was filed as active); inconclusive = small, poorly fitted or top-dose-only effect, or effect the other way, or a change in a side signal; inactive = flat fitted curve, though single readings scatter.
Target: 3',5'-cyclic-AMP phosphodiesterase 4B (Homo sapiens) (UniProt Q07343)
Sequence (Q07343 whole entry, looked up): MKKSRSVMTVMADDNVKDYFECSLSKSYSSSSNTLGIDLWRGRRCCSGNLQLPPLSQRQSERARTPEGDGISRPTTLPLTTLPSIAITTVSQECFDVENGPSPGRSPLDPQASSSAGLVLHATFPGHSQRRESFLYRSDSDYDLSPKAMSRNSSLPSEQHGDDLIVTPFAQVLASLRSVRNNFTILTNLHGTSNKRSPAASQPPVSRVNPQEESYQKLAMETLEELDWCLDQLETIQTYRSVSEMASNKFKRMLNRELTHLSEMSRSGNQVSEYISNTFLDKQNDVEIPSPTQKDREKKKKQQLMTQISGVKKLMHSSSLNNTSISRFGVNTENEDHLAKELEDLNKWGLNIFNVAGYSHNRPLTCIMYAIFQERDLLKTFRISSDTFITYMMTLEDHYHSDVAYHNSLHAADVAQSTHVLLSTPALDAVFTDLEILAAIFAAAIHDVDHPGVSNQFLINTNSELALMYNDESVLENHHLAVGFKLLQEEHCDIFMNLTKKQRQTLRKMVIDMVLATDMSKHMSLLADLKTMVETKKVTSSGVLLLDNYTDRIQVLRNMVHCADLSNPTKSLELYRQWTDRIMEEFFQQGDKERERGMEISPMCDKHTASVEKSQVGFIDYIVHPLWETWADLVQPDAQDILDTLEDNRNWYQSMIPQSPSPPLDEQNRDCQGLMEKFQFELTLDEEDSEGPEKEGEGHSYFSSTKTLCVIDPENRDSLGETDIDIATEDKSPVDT
Test: qHTS Assay for Inhibitors of PDE-IV (AID 607)
Conditions: HEK293 ACTOne CNG channel cells, membrane potential fluorescence; series mostly up to 22.9 µM
How it was run: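 Live HEK293 cells with a modified cyclic nucleotide-gated (CNG) channel report intracellular cAMP via membrane-potential dye fluorescence (ex 535/em 590 nm). Endogenous PDE-IV was targeted. Compounds were tested at up to 22.9 uM final; RO 20-1724 100 uM served as control.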

| Structure (SMILES) | outcome |
| --- | --- |
| CC(C)[C@H](CO)Nc1nc(Nc2cccc(Cl)c2)c2ncn(C(C)C)c2n1 | inactive |
| CN(C)CC[C@H](c1ccc(Cl)cc1)c1ccccn1 | inactive |
| CN1[C@H]2CC(OC(=O)[C@@H](CO)c3ccccc3)C[C@H]1[C@H]1O[C@H]12 (some centres not stated) | inactive |
| CN(N=O)C(=O)N[C@H]1C(O)OC(CO)[C@@H](O)[C@H]1O (some centres not stated) | inactive |
| COc1cc2c(cc1O)CCC1C2CC[C@@]2(C)C1CC[C@@H]2O (some centres not stated) | inactive |
| Nc1nc2c(c(=O)[nH]1)N(C=O)[C@H](CNc1ccc(C(=O)N[C@@H](CCC(=O)O)C(=O)O)cc1)CN2 | inactive |
| O=C(O)C=Cc1ccc(Cn2ccnc2)cc1 | inactive |
| CCN1CCN(C(=O)N[C@H](C(=O)N[C@@H]2C(=O)N3C(C(=O)O)=C(CSc4nnnn4C)CS[C@@H]23)c2ccc(O)cc2)C(=O)C1=O | inactive |
| c1coc(CNc2ncnc3nc[nH]c23)c1 | inactive |
| COc1ccc2c(c1OC)C(=O)OC2[C@H]1c2c(cc3c(c2OC)OCO3)CCN1C (some centres not stated) | inactive |
| CC(Oc1ccc(O)cc1)(P(=O)(O)O)P(=O)(O)O | inactive |
| O=c1c(O)c(-c2ccc(O)c(O)c2)oc2cc(O)ccc12 | inactive |
